Anthrax LF prot: anthrax lethal factor protease inhibition | hit rate 0.12% among 360,000 | multiplex microsphere protease cleavage assay, LF | inhibition, % at 10 µM | AID 588501 | P15917; note: plate controls were buffer without enzyme for full effect and enzyme alone for no effect
Target sequence (P15917 whole entry, looked up): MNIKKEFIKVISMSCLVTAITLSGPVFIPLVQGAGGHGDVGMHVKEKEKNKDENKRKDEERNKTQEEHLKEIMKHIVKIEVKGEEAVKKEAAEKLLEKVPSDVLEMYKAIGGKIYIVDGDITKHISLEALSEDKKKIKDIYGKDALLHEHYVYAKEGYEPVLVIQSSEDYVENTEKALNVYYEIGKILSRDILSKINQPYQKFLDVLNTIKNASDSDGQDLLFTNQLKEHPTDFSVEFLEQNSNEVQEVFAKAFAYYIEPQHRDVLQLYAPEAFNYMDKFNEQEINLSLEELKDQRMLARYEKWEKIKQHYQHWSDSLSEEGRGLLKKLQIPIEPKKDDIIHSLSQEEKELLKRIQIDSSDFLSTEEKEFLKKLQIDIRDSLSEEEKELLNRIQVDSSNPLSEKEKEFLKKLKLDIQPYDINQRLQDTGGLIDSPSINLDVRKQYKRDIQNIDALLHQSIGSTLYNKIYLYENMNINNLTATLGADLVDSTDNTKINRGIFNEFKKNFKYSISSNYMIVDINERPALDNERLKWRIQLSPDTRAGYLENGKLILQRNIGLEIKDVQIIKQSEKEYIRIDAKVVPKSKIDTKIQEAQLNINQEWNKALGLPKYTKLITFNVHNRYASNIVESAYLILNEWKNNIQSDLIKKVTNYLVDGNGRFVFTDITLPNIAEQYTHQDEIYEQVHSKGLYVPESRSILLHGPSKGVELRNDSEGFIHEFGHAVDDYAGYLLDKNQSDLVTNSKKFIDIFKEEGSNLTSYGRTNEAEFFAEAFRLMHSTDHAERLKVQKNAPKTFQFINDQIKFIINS
BoNT-F LC inh: inhibitors of Botulinum neurotoxin F light chain protease. Multiplex microsphere protease cleavage assay, flow cytometry. inhibition, % at 10 µM. hit rate 0.22% among 360,000; in the data active = inhibition above about 35%, passing the limit was not always enough; inconclusive = no clear call, values can overlap the other calls; note: plate controls were buffer without enzyme for full effect and enzyme alone for no effect
Autofluor counter: flagged as autofluorescent in microsphere protease counterscreen | hit rate 3.1% among 360,000 | compound autofluorescence counterscreen, microsphere flow cytometry; hits give high values | AID 624483 | fluorescence intensity (concentration not given with the values); in the data active = fluorescence intensity above about 16000; inconclusive = no clear call, values can overlap the other calls
PfHsp40 yeast: restores yeast growth despite PfHsp40 toxicity. growth rescue, % at 12.5 µM. hit rate 0.68% among 340,000. S. cerevisiae expressing PfHsp40, growth rescue, ATP luminescence; in the data active = growth rescue above about 28%, passing the limit was not always enough; inconclusive = no clear call, values can overlap the other calls;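 note: yeast W303a lacking pdr1 and pdr3 grown in galactose medium; growth measured after three days at 30 °C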
MazEF act: MazEF (E. coli) toxin RNase activation; FAM/BHQ RNA-DNA oligo cleavage fluorescence, 5 h; hit rate 0.32% among 350,000; activation, % at 20 µM; in the data active = activation above about 50%
BoNT A protease: inhibitors of Botulinum neurotoxin A light chain protease. multiplex microsphere protease substrate cleavage, flow cytometry. inhibition, % at 10 µM. hit rate 0.17% among 360,000. AID 588499; note: plate controls were buffer without enzyme for full effect and enzyme alone for no effect
* = called active by the depositor; ? = inconclusive; · = no result given. This is a sample that favours compounds with a hit; in the whole collection about 4.3% have one here. Cut-off read from the data, not from the text of the source, unless noted: active = inhibition above about 30%; inconclusive = no clear call, values can overlap the other calls; inactive = below that.

SMILES	Anthrax LF prot	BoNT-F LC inh	Autofluor counter	PfHsp40 yeast	MazEF act	BoNT A protease
C=CCn1c(SCC(=O)N(CC)CC)nc(O)cc1=O	-1.9	-0.7	23021*	1.2	1.3	?
Cc1cc(C)c(OCC(=O)NCC(C)(C)N2CCOCC2)c(C)c1	-1.0	-8.0	4868	-1.8	-3.7	2.7
O=C(CSc1nc(C2CC2)nc2ccccc12)N1c2ccccc2Sc2ccc(C(F)(F)F)cc21	-2.3	-3.0	21370*	0.2	0.5	-0.9
O=C(COC(=O)c1cnccn1)NCc1ccccc1	0.7	-3.7	20877*	0.9	-5.8	-0.6
Cc1nc2n(n1)CC(O)CS2 (stereo not drawn)	-0.7	-5.6	23205*	-0.6	0.4	-2.9
COc1cc(C(=O)NCC(C)C)cc(OC)c1OC	-2.3	-0.8	16687*	-0.7	-0.4	-0.8
Cn1c(SCc2ccccc2)nc(C(F)(F)F)cc1=O	13.1	2.8	4673	0.2	-3.5	-0.7
CC[C@@]1(C(=O)OC)N[C@H](CN(C)S(=O)(=O)c2ccc(F)cc2)[C@@H]2C(=O)N(C)C(=O)[C@@H]21	-5.9	-4.0	3677	0.8	10.6	-0.9
COc1cc(NC(=O)Cn2c(-c3cncs3)nc3ccccc32)cc(OC)c1OC	-2.1	2.4	21248*	-0.1	12.9	?
Cc1ccc(N2CC(C(=O)Nc3ccccc3C(=O)NC3CCCCC3)CC2=O)cc1C (stereo not drawn)	0.1	-3.7	22887*	-0.1	-12.0	?
Cc1ccc(-n2c(Cn3nc(C(F)F)cc3C(F)F)n[nH]c2=S)cc1	1.9	1.6	22572*	1.2	1.2	1.7
COc1cc(C(=S)N2CCOCC2)cc(OC)c1O	1.6	-7.8	4625	-0.3	7.7	-1.0
COCC#Cc1cnc2c(c1)C(=O)N([C@H](C)CO)C[C@H](C)[C@@H](CN(C)S(=O)(=O)c1ccccc1)O2	-9.0	-6.9	4210	·	6.0	-1.0
CCn1c(SCC(=O)N2c3ccccc3Sc3ccccc32)nnc1-c1ccco1	-0.5	-11.6	4534	1.4	-1.6	-0.9
Cc1ccc(C(=O)COC(=O)COc2ccccc2C)cc1	0.4	5.8	6252	-1.5	-6.0	-1.9
CCOc1ccc(C(=O)N2CCN(c3cccc(Cl)c3)CC2)cc1	-6.6	-2.1	4282	0.0	-3.5	-0.7
O=C(Nc1nccs1)c1cn2ccccc2n1	-4.4	0.4	5249	-0.9	-18.4	-0.3
COc1ccc(-c2noc(C3CCCN(C(=O)c4ccccc4OC)C3)n2)cc1OC (stereo not drawn)	-0.8	0.4	16635*	-0.6	-10.6	?
COC(=O)CC1SC(=O)NC1=Nc1ccccc1 (stereo not drawn)	1.2	-0.4	23324*	0.2	-0.5	0.6
CCOc1ccc(Nc2oc(-c3cccc(Cl)c3)nc2C#N)cc1	-3.8	1.8	23170*	-1.1	1.0	?
COc1ccc(OCc2n[nH]c(=S)n2-c2ccc(C)cc2)cc1	-2.2	0.8	2240	-0.6	4.5	0.7
Cc1ccccc1NC(=S)N(CCN(C)C)C(C)c1ccccn1 (stereo not drawn)	-12.1	7.2	19817*	0.8	-4.0	5.6
CCOc1ccc(NC(=O)CN(C)C(=O)c2ccc(NC3CC3)c([N+](=O)[O-])c2)cc1OCC	-3.2	-3.3	5508	5.3	-0.7	-2.2
CN(C)c1ccc(/C=C(/NC(=O)c2ccccc2)C(=O)NCCCn2ccnc2)cc1	-1.4	-1.4	5397	-0.8	73.6*	-0.4
N#Cc1nc(Cc2cccc3ccccc23)oc1NCCCN1CCOCC1	-3.1	-2.2	7296	-1.2	2.5	0.1
SMILES	Anthrax LF prot	BoNT-F LC inh	Autofluor counter	PfHsp40 yeast	MazEF act	BoNT A protease
CCCOc1ccc(C(=O)N2CCCC2)cc1OC	1.4	-0.8	19871*	-0.1	0.5	?
COc1cc(/C=C(\C#N)C(=O)Nc2ccc3c(c2)OCCO3)ccc1O	-4.6	5.1	4875	13.2	-15.9	0.8
COCC(C)NS(=O)(=O)c1ccc(OC)cc1 (stereo not drawn)	-1.1	11.4	19695*	0.1	-0.5	6.3
CCOC(=O)c1ccc(N=C2NC(=O)CS2)cc1	-1.5	0.7	23536*	0.0	4.2	-1.6
CC(C)NS(=O)(=O)c1ccc(N2C(=O)c3ccccc3C2=O)cc1	-2.8	3.7	19293*	1.8	-0.4	3.2
COc1cccc(C(=O)Cn2c(Br)nc3c2c(=O)n(C)c(=O)n3C)c1	-3.6	0.1	16106	-1.2	3.9	0.9
Cc1ccc(S(=O)(=O)N(CC(=O)N2CCC(C)CC2)c2cccc(C)c2)cc1	-10.5	-1.5	20718*	-0.6	-0.9	1.3
C[C@@H](C(=O)N1CCN(Cc2ccc3c(c2)OCO3)CC1)n1nnc2ccccc2c1=O	-1.2	2.4	5722	-0.6	5.1	0.7
C/C(=N\NC(=O)c1c[nH]c2ccccc12)c1ccc(C)o1	-1.1	-3.7	23011*	-0.4	2.9	-2.2
CN(CCc1cn[nH]c1)Cc1nc(Cc2ccccc2)no1	-5.7	-10.6	3984	0.2	3.3	-0.9
COCCn1c(SCC(=O)Nc2c(C)n(C)n(-c3ccccc3)c2=O)nc2ccccc2c1=O	-4.2	-10.9	?	-0.6	-3.6	-2.4
Cc1sc2ncn(CC(=O)NCC(=O)N(C)Cc3ccccc3)c(=O)c2c1C	-2.0	1.9	22315*	1.4	-0.5	1.4
Cc1sc2ncn(CC(=O)N3CCN(c4ccccc4)CC3)c(=O)c2c1S(=O)(=O)N1CCOCC1	-2.3	-8.0	5063	1.3	6.9	-2.1
CCn1cc(CN2CCCC(C(=O)c3ccc(-c4ccccc4)cc3)C2)cn1 (stereo not drawn)	-8.3	-4.8	4365	-0.1	3.1	-1.0
CCn1cc(CN2CCCC(C(=O)Nc3cccc(-c4cc5ccccc5[nH]4)c3)C2)cn1 (stereo not drawn)	-1.2	-8.2	6508	3.1	9.9	-2.9
Cc1cccc(CN2[C@H](CO)C=CS2(=O)=O)c1	0.3	-12.7	6495	·	·	-1.3
CC(C)CCOc1cccc(OCC(=O)Nc2ccncc2)c1	-3.6	-6.7	5563	105.0*	2.8	-1.1
CCc1nnc(NC(=O)C2=CCN(S(=O)(=O)c3ccc(F)cc3)CC2)s1	-2.1	8.1	4948	-0.7	6.7	-0.7
c1cncc(-c2nnc3sc(-c4ccco4)nn23)c1	13.3	0.0	10312	0.7	-5.6	-0.8
COc1ccc(C(=O)N2CCCC(c3nc(-c4ccc(OC)c(OC)c4)no3)C2)c(OC)c1 (stereo not drawn)	-9.3	5.4	20939*	-0.5	1.7	4.9
CC(C)CNC(=S)NC1CCCC1	-2.2	-4.1	20457*	-0.1	-6.8	?
O=C(Nc1ccc(Cl)cc1)N(Cc1cccnc1)Cc1ccco1	-6.2	-5.2	9511	1.0	-3.1	-1.2
CCN(CC)CCOc1ncnc2c1oc1ccccc12	0.5	5.4	19366*	-0.5	5.8	?
C=CCN1C(=O)C(C)NC1=S (stereo not drawn)	-6.8	?	3631	-0.3	6.7	4.5

From PubChem
